# Several values for one entry are separate records, joined by “and”; a condition that tells them apart may be missing. Equal values may be shown once. Records with an inconclusive call do not appear. A call without a number means that no potency is given here. Activity calls are given as the source filed them. Unless noted, calls follow the shape of the dose curve; as a rule, active = well fitted curve in the direction sought with a large enough effect; inconclusive = small, poorly fitted or top-dose-only effect, or another doubt; inactive = no such curve, though single readings can be large; an effect the other way counts as inactive or inconclusive.
# How the values were obtained:
# [1] = AP1 Signaling Pathway (AID 357; active = well fitted curve in either direction with a large enough effect, not every such curve was filed as active); settings: ME-180 AP-1-bla reporter, EGF-induced, beta-lactamase ratio, 5 h
# Procedure, shortened: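 ME-180 cells with beta-lactamase reporter under AP-1 response element, stimulated with EC50 EGF; compounds tested in titration series, 5 h at 37 °C. CCF4 substrate added 2.5 h at room temperature; 460/530 nm emission ratio gave %activity and AC50.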
# [2] = NFAT Signaling Pathway (AID 444; active = well fitted curve in either direction with a large enough effect, not every such curve was filed as active;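 also: carbachol stimulus at about its EC50 of 1 µM final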); settings: Jurkat NFAT-bla M1, carbachol, beta-lactamase ratio, 5 h
# Procedure, shortened: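 Jurkat cells with NFAT-driven β-lactamase reporter and co-expressed M1 receptor, stimulated with carbachol (final 1 uM, ~EC50), compound titration, 5 h at 37 °C. CCF4 loaded 1 h at RT; 460/530 nm ratio gave %activity and AC50.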
# [3] = Stat Signaling Pathway (AID 446; active = well fitted curve in either direction with a large enough effect, not every such curve was filed as active;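 also: ME-180 cervical cancer cells given 40 pM IL-6 alongside compound; SIE-controlled beta-lactamase reporter measured as 460/530 nm FRET emission ratio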); settings: ME-180 SIE beta-lactamase reporter, IL-6 stimulated, 5 h
# Procedure, shortened: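 ME-180 SIE-bla cells; overnight plating; cpd + IL-6 40 pM, 5 h, 37 C; LiveBLAzer 2.5 h RT; 460/530 nm emission ratio. Normalized to 300 pM IL-6 and 125 nM JAK inhibitor controls.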
# [4] = biological target: Glucocorticoid receptor (Homo sapiens) (UniProt P04150); test: GR-GFP Redistribution (AID 450;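 active = compounds whose dose series gives a full or clear partial fitted curve of increased nuclear translocation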; also: potency is read from the fitted curve at half-maximal effect); settings: U2OS GR-GFP nuclear translocation, laser cytometry, 2 h
# Sequence of Glucocorticoid receptor (Homo sapiens) (P04150 whole entry, looked up, the tested form may be a part): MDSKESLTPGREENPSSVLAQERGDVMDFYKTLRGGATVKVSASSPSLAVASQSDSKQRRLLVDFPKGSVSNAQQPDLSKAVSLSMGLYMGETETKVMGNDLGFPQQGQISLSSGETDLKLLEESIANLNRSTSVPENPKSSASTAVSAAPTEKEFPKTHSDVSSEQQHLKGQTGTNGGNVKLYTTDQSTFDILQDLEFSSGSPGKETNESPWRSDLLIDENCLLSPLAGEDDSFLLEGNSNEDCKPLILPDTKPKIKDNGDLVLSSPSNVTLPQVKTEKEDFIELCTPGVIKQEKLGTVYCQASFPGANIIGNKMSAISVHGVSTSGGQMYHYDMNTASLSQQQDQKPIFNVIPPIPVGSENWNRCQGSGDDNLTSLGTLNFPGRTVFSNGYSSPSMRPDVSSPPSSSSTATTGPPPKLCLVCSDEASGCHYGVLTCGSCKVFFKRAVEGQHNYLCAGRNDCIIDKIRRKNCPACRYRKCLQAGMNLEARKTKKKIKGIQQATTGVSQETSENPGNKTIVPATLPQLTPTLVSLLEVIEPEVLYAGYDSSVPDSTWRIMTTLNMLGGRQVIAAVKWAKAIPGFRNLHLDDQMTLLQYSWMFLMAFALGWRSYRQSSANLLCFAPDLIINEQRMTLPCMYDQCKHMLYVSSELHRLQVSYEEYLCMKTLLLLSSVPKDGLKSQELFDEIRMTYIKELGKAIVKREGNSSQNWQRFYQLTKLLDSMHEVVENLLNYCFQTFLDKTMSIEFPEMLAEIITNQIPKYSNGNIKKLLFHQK
# [5] = biological target: Glucocorticoid receptor (Homo sapiens) (UniProt P04150); test: GR-EFC Redistribution (AID 451; calls by dose curve; also: potency is read from the fitted curve at half-maximal effect); settings: CHO-K1 GR-EFC translocation, beta-gal luminescence, 2 h
# Procedure, shortened: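 CHO-K1 cells expressing nuclear EA and GR-ED fragments of b-gal; compounds titrated up to 46 uM final, 2 h at 37 C. GR nuclear translocation read as complemented b-gal luminescence after 1 h RT detection.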
# [6] = biological target: 3',5'-cyclic-AMP phosphodiesterase 4B (Homo sapiens) (UniProt Q07343); test: qHTS Assay for Inhibitors of PDE-IV (AID 607; active = well fitted activation curve with a large enough effect in the main read-out, with a control signal flat, not every such curve was filed as active)
# Sequence of 3',5'-cyclic-AMP phosphodiesterase 4B (Homo sapiens) (Q07343 whole entry, looked up): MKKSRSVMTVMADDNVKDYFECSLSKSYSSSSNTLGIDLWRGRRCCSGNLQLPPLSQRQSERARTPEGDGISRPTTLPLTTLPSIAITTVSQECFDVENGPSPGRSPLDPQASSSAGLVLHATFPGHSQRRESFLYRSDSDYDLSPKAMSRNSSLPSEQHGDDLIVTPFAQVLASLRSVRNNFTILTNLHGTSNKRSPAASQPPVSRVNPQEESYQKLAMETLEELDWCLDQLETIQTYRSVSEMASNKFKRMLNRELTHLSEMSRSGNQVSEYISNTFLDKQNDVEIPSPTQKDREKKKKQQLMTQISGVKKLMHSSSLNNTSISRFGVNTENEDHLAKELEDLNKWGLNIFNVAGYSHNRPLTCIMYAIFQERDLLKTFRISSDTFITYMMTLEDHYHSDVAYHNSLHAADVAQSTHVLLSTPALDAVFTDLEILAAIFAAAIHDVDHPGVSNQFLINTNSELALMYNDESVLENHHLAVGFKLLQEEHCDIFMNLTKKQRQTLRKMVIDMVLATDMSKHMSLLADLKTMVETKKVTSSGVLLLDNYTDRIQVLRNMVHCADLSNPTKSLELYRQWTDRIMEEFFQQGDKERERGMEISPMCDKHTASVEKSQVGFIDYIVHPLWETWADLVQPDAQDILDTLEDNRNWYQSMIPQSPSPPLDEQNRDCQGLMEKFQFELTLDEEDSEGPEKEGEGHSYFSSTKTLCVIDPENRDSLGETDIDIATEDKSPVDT
# Procedure, shortened: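 ACTOne HEK293 cells carry a modified cAMP-gated CNG channel and express endogenous PDE4; plated 1000 cells/well, compounds up to 22.9 uM final. Membrane-potential dye fluorescence (ex 535/em 590) was read; parental cells received 10 uM forskolin + 100 uM RO 20-1724.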
# [7] = biological target: Muscarinic acetylcholine receptor M1 (Rattus norvegicus) (UniProt P08482); test: qHTS Assay for Antagonists of Acetylcholine Muscarinic M1 Receptor: Kinetic Measurement of Intracellular Calcium Response (AID 943); also: nearly all actives have a fitted effect of over 75% in size
# Sequence of Muscarinic acetylcholine receptor M1 (Rattus norvegicus) (P08482 whole entry, looked up): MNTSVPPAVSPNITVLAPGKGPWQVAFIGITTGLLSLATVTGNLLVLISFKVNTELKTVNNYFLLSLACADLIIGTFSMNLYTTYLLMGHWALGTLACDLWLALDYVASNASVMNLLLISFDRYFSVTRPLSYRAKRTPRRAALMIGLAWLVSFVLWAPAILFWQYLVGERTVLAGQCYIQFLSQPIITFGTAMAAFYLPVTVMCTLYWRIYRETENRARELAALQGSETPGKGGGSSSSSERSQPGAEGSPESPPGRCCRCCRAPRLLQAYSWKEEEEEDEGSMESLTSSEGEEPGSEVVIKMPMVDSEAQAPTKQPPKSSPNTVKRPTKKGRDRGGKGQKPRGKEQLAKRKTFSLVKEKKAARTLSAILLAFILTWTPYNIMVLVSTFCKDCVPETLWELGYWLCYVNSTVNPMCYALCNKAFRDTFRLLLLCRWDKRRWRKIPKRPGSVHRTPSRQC
# Procedure, shortened: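 CHO cells expressing rat M1 receptor, Fluo-4 loaded, preincubated 10 min with compound, then stimulated with EC80 carbachol (100 nM final). Kinetic calcium fluorescence over 4 min; response taken as peak over basal signal.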
# [8] = biological target: Pyruvate kinase (Leishmania mexicana) (UniProt Q27686); test: qHTS Validation Assay for Inhibitors of Leishmania Mexicana Pyruvate Kinase (AID 945)
# Sequence of Pyruvate kinase (Leishmania mexicana) (Q27686 2-499 E452W): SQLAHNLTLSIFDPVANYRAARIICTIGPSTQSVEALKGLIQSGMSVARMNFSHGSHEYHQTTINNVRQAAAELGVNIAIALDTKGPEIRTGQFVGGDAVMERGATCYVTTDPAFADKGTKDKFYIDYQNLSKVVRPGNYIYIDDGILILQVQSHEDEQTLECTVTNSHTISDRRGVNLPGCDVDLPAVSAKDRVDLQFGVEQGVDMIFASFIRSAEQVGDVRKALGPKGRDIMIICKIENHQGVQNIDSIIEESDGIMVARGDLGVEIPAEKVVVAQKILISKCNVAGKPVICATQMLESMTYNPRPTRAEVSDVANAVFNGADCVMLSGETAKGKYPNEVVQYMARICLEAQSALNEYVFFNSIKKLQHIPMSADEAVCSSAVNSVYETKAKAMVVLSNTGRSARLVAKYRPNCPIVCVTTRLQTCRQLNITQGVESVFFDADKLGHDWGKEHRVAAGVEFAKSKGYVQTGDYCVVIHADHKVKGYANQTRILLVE
# Procedure, shortened: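 An endpoint luciferase assay: 0.2 nM LmPYK E451W turns over 0.5 mM PEP with 0.1 mM ADP for 1 h at room temperature, pH 7.2, before PKLight addition. Values are normalized to DMSO-only wells.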
# [9] = biological target: Pyruvate kinase PKM (Homo sapiens) (UniProt P14618); test: qHTS Assay for Activators of Human Muscle Pyruvate Kinase (AID 954; active = well fitted curve in the direction sought with a large enough effect, not every such curve was filed as active)
# Sequence of Pyruvate kinase PKM (Homo sapiens) (P14618 whole entry, looked up): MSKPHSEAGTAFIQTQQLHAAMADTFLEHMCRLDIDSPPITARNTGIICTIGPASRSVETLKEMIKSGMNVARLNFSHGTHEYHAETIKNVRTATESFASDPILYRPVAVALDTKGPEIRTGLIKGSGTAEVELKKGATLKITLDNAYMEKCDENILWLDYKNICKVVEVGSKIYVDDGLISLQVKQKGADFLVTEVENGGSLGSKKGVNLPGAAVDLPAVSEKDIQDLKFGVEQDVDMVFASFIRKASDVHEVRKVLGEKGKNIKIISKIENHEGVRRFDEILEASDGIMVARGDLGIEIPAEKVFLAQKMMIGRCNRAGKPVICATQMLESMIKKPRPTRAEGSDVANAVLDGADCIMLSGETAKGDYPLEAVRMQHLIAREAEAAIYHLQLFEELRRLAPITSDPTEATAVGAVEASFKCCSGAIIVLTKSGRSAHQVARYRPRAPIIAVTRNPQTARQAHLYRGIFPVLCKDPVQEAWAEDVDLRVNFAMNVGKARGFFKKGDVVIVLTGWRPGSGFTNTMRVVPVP
# Procedure, shortened: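 Luminescence from a luciferase ATP-detection/stop reagent reported PKM2 activity. Reactions contained 0.1 nM purified human enzyme, 0.5 mM PEP, 0.1 mM ADP and 7 mM MgCl2 at pH 7.2, run 1 h at RT.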
# [10] = biological target: Alpha-galactosidase A (Homo sapiens) (UniProt P06280); test: Counterscreen for Glucocerebrosidase Inhibitors: qHTS Assay for Human alpha-Galactosidase at pH 4.5 (AID 992)
# Sequence of Alpha-galactosidase A (Homo sapiens) (P06280 whole entry, looked up): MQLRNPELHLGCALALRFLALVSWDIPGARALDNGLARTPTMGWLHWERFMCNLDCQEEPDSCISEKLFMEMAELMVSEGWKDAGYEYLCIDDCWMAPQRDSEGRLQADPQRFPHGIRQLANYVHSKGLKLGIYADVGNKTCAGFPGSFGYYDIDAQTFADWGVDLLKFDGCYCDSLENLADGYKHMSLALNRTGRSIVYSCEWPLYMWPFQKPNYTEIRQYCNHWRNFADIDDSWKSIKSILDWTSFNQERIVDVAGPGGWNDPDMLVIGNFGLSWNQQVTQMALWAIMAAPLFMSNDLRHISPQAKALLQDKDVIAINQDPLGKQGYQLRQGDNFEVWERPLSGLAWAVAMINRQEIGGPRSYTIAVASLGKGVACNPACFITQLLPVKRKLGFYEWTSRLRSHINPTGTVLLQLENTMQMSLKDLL
# Procedure, shortened: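 Enzyme at 2 nM final was combined with compound (0.7 nM to 77 uM) and 80 uM 4-methylumbelliferyl alpha-D-galactopyranoside in 50 mM citric acid, 0.005% Tween-20, pH 4.5. After 20 min at room temperature, fluorescence was read (Ex 365/Em 440 nm); AC50 came from Hill fits.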
# [11] = biological target: alpha-glucosidase (Oryza sativa, rice) (UniProt Q653V4); test: Counterscreen for Glucocerebrosidase Inhibitors: qHTS Assay for Rice alpha-Glucosidase at pH 5.0 (AID 997)
# Procedure, shortened: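 Rice alpha-glucosidase (4 nM final) with 400 uM 4-methylumbelliferyl-alpha-D-glucopyranoside in citrate buffer pH 5.0, 20 min at room temperature, stopped at pH 10; fluorescence 365/440 nm, compounds 0.7 nM–77 uM, AC50 from Hill fits.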
# [12] = qHTS Assay for Lipid Storage Modulators (AID 1519; calls by dose curve); settings: Drosophila S3 cells, BODIPY lipid droplet/cell ratio, laser cytometry, cells loaded with oleic acid
# Procedure, shortened: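 Cells seeded at 5,000 per well were treated with compounds over a concentration series and loaded with oleic acid (400 uM, as added). Lipid droplet fluorescence (488 nm excitation, 500-530 nm channel) was read by laser-scanning cytometry and normalized to 20 uM Triacsin C.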
# [13] = biological target: Ubiquitin carboxyl-terminal hydrolase 1 (Homo sapiens) (UniProt O94782); test: Inhibitors of USP1/UAF1: Pilot qHTS (AID 504865);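 also: rhodamine fluorescence freed from ubiquitin-rhodamine substrate followed over time; top concentration of the series differs between compounds; nearly all actives have a fitted effect of over 35% in size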
# Sequence of Ubiquitin carboxyl-terminal hydrolase 1 (Homo sapiens) (O94782 whole entry, looked up): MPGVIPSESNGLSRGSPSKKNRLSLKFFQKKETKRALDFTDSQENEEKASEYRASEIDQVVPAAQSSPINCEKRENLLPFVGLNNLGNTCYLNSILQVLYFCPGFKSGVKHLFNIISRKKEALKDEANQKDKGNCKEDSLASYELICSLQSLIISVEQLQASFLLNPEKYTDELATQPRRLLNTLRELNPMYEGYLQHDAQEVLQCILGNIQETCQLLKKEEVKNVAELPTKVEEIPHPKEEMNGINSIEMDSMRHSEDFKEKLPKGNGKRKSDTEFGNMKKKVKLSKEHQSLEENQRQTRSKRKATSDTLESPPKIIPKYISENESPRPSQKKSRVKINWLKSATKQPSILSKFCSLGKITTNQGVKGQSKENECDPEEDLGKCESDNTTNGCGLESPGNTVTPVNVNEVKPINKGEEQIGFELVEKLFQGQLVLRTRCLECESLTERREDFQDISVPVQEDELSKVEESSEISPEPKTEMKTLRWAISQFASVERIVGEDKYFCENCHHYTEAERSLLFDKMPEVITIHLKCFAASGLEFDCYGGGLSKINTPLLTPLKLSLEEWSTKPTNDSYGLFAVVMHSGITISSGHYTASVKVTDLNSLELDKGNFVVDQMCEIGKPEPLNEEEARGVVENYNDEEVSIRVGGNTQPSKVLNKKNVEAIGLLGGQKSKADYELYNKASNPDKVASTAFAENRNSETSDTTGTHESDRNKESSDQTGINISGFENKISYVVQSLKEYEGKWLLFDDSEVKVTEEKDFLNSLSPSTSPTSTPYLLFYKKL
# Procedure, shortened: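 USP1/UAF1 complex at 1 nM preincubated 15 min at room temperature with compound, then Ub-Rho substrate added at 150 nM final. Fluorescence (480/540 nm) read kinetically in 50 mM HEPES pH 7.8, 0.5 mM EDTA, 1 mM TCEP, 0.1 mg/ml BSA, 0.01% Tween-20.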
# [14] = biological target: DNA dC->dU-editing enzyme APOBEC-3G (Homo sapiens) (UniProt Q9HC16); test: qHTS for inhibitors of Vif-A3G interactions: Validation (AID 588379)
# Sequence of DNA dC->dU-editing enzyme APOBEC-3G (Homo sapiens) (Q9HC16 whole entry, looked up): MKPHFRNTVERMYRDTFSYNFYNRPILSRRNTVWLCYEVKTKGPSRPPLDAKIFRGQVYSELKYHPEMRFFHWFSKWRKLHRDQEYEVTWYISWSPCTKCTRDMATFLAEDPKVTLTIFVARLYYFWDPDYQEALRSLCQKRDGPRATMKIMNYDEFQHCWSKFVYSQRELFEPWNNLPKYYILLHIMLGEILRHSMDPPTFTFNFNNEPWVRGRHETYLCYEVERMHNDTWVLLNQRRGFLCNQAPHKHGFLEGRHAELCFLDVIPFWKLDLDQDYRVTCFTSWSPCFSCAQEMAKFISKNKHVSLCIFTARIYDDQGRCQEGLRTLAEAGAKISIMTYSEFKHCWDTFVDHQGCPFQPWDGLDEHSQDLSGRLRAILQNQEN
# Procedure, shortened: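 HeLa cells stably expressing Vif and A3G-eYFP, 700 cells/well, incubated overnight at 37 deg C, then exposed to compound overnight at 37 deg C. Inhibition of Vif-mediated degradation read as increased yellow fluorescence (Ex 488/Em 500-530) by laser-scanning cytometry.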
# [15] = tested on: Zika virus NS2B-NS3 protease; test: Primary screen GU AMC qHTS for Zika virus inhibitors (AID 1347154); also: nearly all actives have a fitted effect of over 70% in size
# Procedure, shortened: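 Unlinked Zika NS2B hydrophilic domain–NS3 protease complex at 25 nM in 10 mM Tris-HCl pH 8.0, 0.01% Tween 20, with an AMC peptide substrate. Fluorescence change (340/450 nm) over 15 min at room temperature, normalized to controls, fitted to 4-parameter Hill.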
# [16] = Counterscreen qHTS for small molecule stabilizers of the endoplasmic reticulum resident proteome: GLuc-NoTag assay (AID 1508627);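 also: SH-SY5Y cells given compound then 100 nM thapsigargin to empty ER calcium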
# Procedure, shortened: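 SH-SY5Y cells stably expressing constitutively secreted GLuc without SERCaMP tag, exposed to compound for 19 hr, then to 100 nM thapsigargin for 4 hr at 37C. Medium luciferase was read by coelenterazine luminescence without lysis.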
# [17] = biological target: Mitogen-activated protein kinase 10 (Mus musculus) (UniProt Q61831); test: JNK3 AlphaScreen Assay (AID 530; active = well fitted curve in either direction with a large enough effect, not every such curve was filed as active;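 also: kinase came from lysate of stimulated human HepG2 cells; signal reports phosphorylation of biotinylated GST-cJun 1-79 at Ser73 with 10 µM ATP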)
# Procedure, shortened: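 Pre-activated (IL-1β/TNFα) JNK3 in HepG2 lysates phosphorylates biotin-GST-cJun(1-79), 10 uM ATP; anti-phospho-cJun(Ser73) AlphaScreen read at room temperature, pH 7.6 Tris buffer. Compounds pre-incubated 15 min as titrations.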
# [18] = biological target: Guanine nucleotide-binding protein G(i) subunit alpha-1 (Homo sapiens) (UniProt P63096); test: qHTS Assay for Inhibitors of RGS12 GoLoco Motif Activity (Green Fluorophore) (AID 879);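 also: negative values mean loss of peptide binding seen as reduced polarization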
# Sequence of Guanine nucleotide-binding protein G(i) subunit alpha-1 (Homo sapiens) (P63096 whole entry, looked up): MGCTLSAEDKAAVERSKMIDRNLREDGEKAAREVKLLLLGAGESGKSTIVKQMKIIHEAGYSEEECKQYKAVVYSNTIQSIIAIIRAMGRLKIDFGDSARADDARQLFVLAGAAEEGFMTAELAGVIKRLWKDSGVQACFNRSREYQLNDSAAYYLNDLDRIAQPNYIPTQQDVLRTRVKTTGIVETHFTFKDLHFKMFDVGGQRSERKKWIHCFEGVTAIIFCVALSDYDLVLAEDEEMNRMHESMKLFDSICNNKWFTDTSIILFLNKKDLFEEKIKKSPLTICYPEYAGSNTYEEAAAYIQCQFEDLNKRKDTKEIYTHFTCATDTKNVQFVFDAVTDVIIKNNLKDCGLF
# Procedure, shortened: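 Fluorescence polarization assay: 50 nM Gαi1 with 10 nM FITC-labeled RGS12 GoLoco peptide in 10 mM Tris pH 7.5, 150 mM NaCl, 0.1 mM GDP, 0.05% NP40, 10 min at room temperature with compound.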
# [19] = Confirmatory qHTS for small molecule stabilizers of the endoplasmic reticulum resident proteome: Secreted ER Calcium Modulated Protein (SERCaMP) assay (AID 1508628); also: potency is read from the fitted curve at half-maximal effect; nearly all actives have a fitted effect of over 40% in size
# Procedure, shortened: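 SH-SY5Y cells stably expressing GLuc-SERCaMP, treated 16 h with compound (primary 1.53, 7.67, 38.3 uM; confirmation 11 concentrations, up to 76.6 uM), then 100 nM thapsigargin for 4 h. Secreted Gaussia luciferase in medium read by coelenterazine luminescence.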
# [20] = NCATS anti-infectives library activity on HEK293 viability as a counter-qHTS vs the C. elegans viability qHTS (AID 1745854);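 also: HEK293 cells exposed to compounds for 24 hr before the viability read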
# Procedure, shortened: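 HEK293 cells (1,500/well) exposed 24 hr at 37C to 1:5 titrations, up to 41.7 uM final; counter-screen to a C. elegans viability qHTS. Viability by CellTiter-Glo luminescence after 10 min at room temperature; digitonin as control.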
# [21] = Cell Viability qHTS for small molecule stabilizers of the endoplasmic reticulum resident proteome (AID 1508629); settings: cell viability counter-screen, 100 nM thapsigargin for final 4 h;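 also: human SH-SY5Y neuroblastoma cells carrying the GLuc-SERCaMP reporter; compound exposure about 46 h in total before the viability read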
smiles,measurement,setting,value
O=C1N=C(O)CN1/N=C\c1ccc(-c2ccc([N+](=O)[O-])cc2)o1,"activity change, negative = inhibition",[1]; at 17.2 µM (top of the series),-13.8% (inactive)
same,"activity change, negative = inhibition",[1]; at 38 µM (top of the series),-14.1% (inactive)
same,"activity change, negative = inhibition",[2]; at 17.2 µM (top of the series),4.77% (inactive)
same,"activity change, negative = inhibition",[2]; at 38 µM (top of the series),-3.36% (inactive)
same,"activity, negative = inhibition",[3]; at 17.2 µM (top of the series),9.37% (inactive)
same,"activity, negative = inhibition",[3]; at 38 µM (top of the series),-4.41% (inactive)
same,Potency,[4],> 46 µM (inactive) and > 20.6 µM (inactive)
same,Potency,[5],> 46 µM (inactive) and > 20.6 µM (inactive)
same,Potency,[6],inactive
same,Potency,[7],inactive
same,Potency,[8],inactive
same,outcome,[9],inactive
same,outcome,[10],inactive
same,outcome,[11],inactive
same,"activity change, negative = inhibition",[12]; at 25.7 µM (top of the series),3.41% (inactive)
same,max response,[12]; measured here: cell count channel max response,3.82%
same,max response,[12]; measured here: lipid channel max response,7.61%
same,Potency,[13],inactive
same,Potency,[14],inactive
same,Potency,[15],inactive
same,Potency,[16],inactive
COc1ccc(CCN(C)CCC[C@@](C#N)(c2ccc(OC)c(OC)c2)C(C)C)cc1OC,"activity change, negative = inhibition",[1]; at 17.2 µM (top of the series),2.2% (inactive)
same,"activity change, negative = inhibition",[1]; at 38 µM (top of the series),10.5% (inactive)
same,"activity, negative = inhibition",[3]; at 17.2 µM (top of the series),-16.1% (inactive)
same,"activity, negative = inhibition",[3]; at 38 µM (top of the series),-6.6% (inactive)
same,Potency,[17],inactive
same,outcome,[18],inactive
same,Potency,[8],inactive
same,outcome,[9],inactive
same,outcome,[10],inactive
same,outcome,[11],inactive
same,Potency,[14],inactive
same,Potency,[15],inactive
same,Potency,[16],inactive
same,Potency,[19],12.6 µM (active)
same,outcome,[20],inactive
CN1C[C@H](C(=O)N[C@]2(C)O[C@@]3(O)[C@H]4CCCN4C(=O)[C@H](Cc4ccccc4)N3C2=O)C[C@H]2c3cccc4[nH]cc(c34)C[C@@H]21,Potency,[4],> 46 µM (inactive)
same,Potency,[5],> 46 µM (inactive)
same,Potency,[17],inactive
same,Potency,[14],inactive
same,Potency,[15],inactive
same,Potency,[16],inactive
same,Potency,[19],25.1 µM (active)
same,max response,[21],18% (inactive)

# Source: PubChem BioAssay (NCATS)
